# Assay outcomes (PubChem)
# SSB-PriA inh = inhibitors of Klebsiella pneumoniae PriA binding to SSB C-terminal tail, primary screen, biochemical, AlphaScreen. PriA–SSB C-terminal tail interaction (Klebsiella pneumoniae). AlphaScreen SSBct-PriA binding, biotinylated peptide. inhibition, % at 33 µM. 0.6% of 430,000 active. AID 1272365, 2023; in the data active = inhibition mostly above about 37%, no sharp cut-off; inactive = mostly below about 20%
# ugtP null kill = growth inhibition of ugtP-null S. aureus, primary screen, RN4220 ugtP deletion, OD600 | 16 h | growth inhibition, % (test concentration not listed) | 0.54% of 330,000 active; in the data active = growth inhibition above about 68%
# CCHF vOTU inh-1 = CCHFV vOTU protease inhibitors, primary screen, biochemical, Pep-AMC substrate, fluorescence | inhibition, % at 11.5 µM | 0.55% of 370,000 active
# RN4220 kill = growth inhibition of S. aureus RN4220, primary screen, OD600 | 16 h | inhibition, % (concentration not given with the values) | 0.33% of 330,000 active | AID 1259311, 2017; in the data active = inhibition above about 85%
# Mtb hypoxia rep = PubChem AID 1159583 | M. tuberculosis hypoxia-regulated fluorescent reporter, fluorescence | fluorescence inhibition, % (no concentration beside the values) | 0.1% of 300,000 active; in the data active = fluorescence inhibition mostly above about 23%, no sharp cut-off; inactive = mostly below about 17%
# CCHF vOTU inh-2 = CCHFV vOTU protease inhibitors, confirmation, biochemical, Pep-AMC substrate, fluorescence | shares compounds with CCHF vOTU inh-1 | Recombinant CCHFV vOTU | inhibition, % at 11.5 µM | 17% of 1,900 active
# Hits are given with their value; . = inactive; / = not tested or not shown; ! = a repeat was not active. A selection: hits, their analogues and other compounds. The true share with any hit is near 1.4%. Rule as the data show it, unless noted: active = inhibition above about 30%; inactive = the rest.
SMILES,SSB-PriA inh,ugtP null kill,CCHF vOTU inh-1,RN4220 kill,Mtb hypoxia rep,CCHF vOTU inh-2
COc1cc(NC(C)CCCN)c2ncccc2c1 (centres undefined),.,/,104,/,/,81
O=[N+]([O-])c1cc(Cl)cc(/C=N/NC(=S)Nc2ccc(S(=O)(=O)N3CCOCC3)cc2)c1O,/,/,39,/,/,.
CCN(CC)c1ccc(CNc2ccc(Br)cn2)cc1,.,.,.,.,/,/
COc1ccc(N(C)S(=O)(=O)c2cccc(C(=O)Nc3nnc(C)s3)c2)cc1,.,.,.,.,.,/
Cc1nc2c(C(=O)NCCC(C)C)c[nH]n2c(=O)c1Cc1ccccc1F,.,.,41,.,.,.
COCCCN1C(=O)C(CC(=O)NCCN2CCOCC2)CC(C(=O)N2CCOCC2)=C1C (centres undefined),/,/,39.4,/,/,.
COc1ccc(CC2COC(=O)C2Cc2ccc(OC3OC(CO)C(O)C(O)C3O)c(OC)c2)cc1OC (centres undefined),/,.,/,.,.,/
CN(C)C(CNC(=O)c1ccc(NS(=O)(=O)c2ccc3[nH]c(=O)[nH]c3c2)cc1)c1ccccc1 (centres undefined),.,/,31,/,/,.
C[n+]1ccn(CC(=O)c2cccs2)c1,.,.,.,.,.,/
CCCCCCC[C@@H](C/C=C/CCC(=O)N(C)C/C(=C/Cl)C/C(=C\C(=O)N1C[C@H](O)CC1=O)OC)OC,.,.,31,.,.,.
Cc1cc(SCC(=O)NC2CC2)nc2ccccc12,.,.,40,.,.,.
CC1=NN(c2ccccc2)C(=O)C1,.,/,87,/,/,.
O=C(NCc1ccccn1)Nc1cc(Cl)ccc1Cl,.,.,.,.,.,/
O=C(NCCCO)c1ccc2nc(-c3ccco3)c(-c3ccco3)nc2c1,.,.,40,.,.,55
CSc1nc(N2CCOCC2)c2ccccc2n1,.,.,.,.,.,/
O=C(O)CC(C(=O)O)N1C(=O)/C(=C/c2ccc(-c3nc4ccccc4s3)o2)SC1=S (centres undefined),.,.,.,.,.,/
CCc1nnc(NN=Cc2ccc(-c3ccc([N+](=O)[O-])cc3)o2)n1N,.,.,/,.,.,/
CC1=NN(Cc2ccccc2)C(=O)C1,.,.,36,.,.,.
CCOC(=O)Nc1sc(NS(=O)(=O)c2ccc(C)cc2)nc1C,.,.,30,.,.,.
C[n+]1c(-c2ccccc2)cc2c(=Cc3ccccc3)c3ccccc3n21,.,/,82.8,/,/,78.1
CC(C)(C)C(=O)[C@@H]1[C@@H]2C(=O)N(C3CCCCC3)C(=O)[C@@H]2[C@H]2c3ccccc3C=CN12,.,.,33,.,.,.
O=C1C=C(O)c2[nH]c(=O)ccc2C1=O,.,/,95,/,/,67
CCOC(=O)c1c(NC(=O)COC(=O)Cn2cnc3ccccc32)sc2c1CCC(C)C2 (centres undefined),.,.,47,.,.,.
O=C(Cn1cnc(-c2ccc(F)cc2)cc1=O)N1CCc2ccccc21,.,/,/,/,/,/
O=[N+]([O-])c1nn(-c2ccccc2)n(O)c1=NC1CCCCC1,.,/,/,/,/,/
SMILES,SSB-PriA inh,ugtP null kill,CCHF vOTU inh-1,RN4220 kill,Mtb hypoxia rep,CCHF vOTU inh-2
CSc1nc(-c2ccco2)nn1S(C)(=O)=O,.,.,36,.,/,.
CCCCCCCCN1C(=O)[C@@H](CC(=O)NCCCOCCCC)C[C@@]2(C(=O)OC)C1=C[C@H](C(C)C)O[C@@H]2C1CC1,/,/,35,/,/,37
Cc1[nH]oc(=O)c1N=Nc1c(Cl)cccc1Cl,.,.,36,.,.,.
C#CCNC(=O)C[C@H]1C[C@@]2(C(=O)OC)C(=C[C@H](C(C)C)O[C@@H]2C2CC2)N(CCCCCCCC)C1=O,/,/,39,/,/,.
CCOC(=O)c1c2c(n(Cc3ccccc3)c1C)C(=O)C(=O)c1ccccc1-2,.,/,102,/,/,102
CC1(C(=O)Nc2ccc(F)cc2F)CCN1C(=O)CCC1CCCC1 (centres undefined),/,/,33,/,/,.
Cc1cccc(C)c1NC(=O)C1(C)CSCC(=O)N1CCOc1ccccc1 (centres undefined),/,/,31,/,/,.
CCOc1ccc(N2CC(NC(=O)NC3CCCCC3C)CC2=O)cc1 (centres undefined),.,/,/,/,/,/
O=C(Nc1ccccc1C(=O)NN=Cc1ccco1)c1ccc(F)cc1,.,.,/,.,.,/
Cc1ccc(-c2csc(NN=Cc3ccco3)n2)cc1,.,.,/,.,.,/
c1ccc(-c2nnc(-c3ccccn3)c(-c3ccccn3)n2)nc1,.,.,.,.,.,/
COc1ccc(-c2csc(NC(=O)c3ccc(S(=O)(=O)N4CCCC(C)C4)cc3)n2)cc1 (centres undefined),.,/,/,/,/,/
O=C(O)CC1OCC=C2CN3CCC45C6=CC(=O)C(=O)C([N+](=O)[O-])=C6NC4C1C2CC35 (centres undefined),.,.,/,.,.,/
Cc1ccc(NC2=C(N3CCCCC3)C(=O)c3ccccc3C2=O)cc1,.,.,96,.,.,85
COCCCNc1c2c3c(cccc3[nH]c1=O)C(=O)c1ccccc1-2,.,.,32,.,.,.
CC1(C)Cc2c(c(-c3ccco3)[nH]c(=O)c2C#N)CS1,.,.,32,.,.,.
CC1=C(/C=C/C(C)=C/C=C/C(C)=C/C(=O)Nc2ccc(O)cc2)C(C)(C)CCC1,.,/,34!,/,/,.
CCCCCCCCN1C(=O)[C@H](CC(=O)NCCCOC)C[C@@]2(C(=O)OC)CC(C)(C)CC=C12,/,/,33,/,/,.
CCCCN(C(=O)CSc1nnc(-c2ccco2)o1)c1c(N)n(Cc2ccccc2)c(=O)[nH]c1=O,.,.,.,.,.,/
Cc1cc2cc(C(c3nnnn3Cc3ccco3)N3CCc4ccccc4C3)c(=O)[nH]c2cc1C (centres undefined),.,.,61,.,.,.
O=C(Nc1cnn(C2CCOCC2)c1)c1ccccc1C(F)(F)F,.,/,/,/,/,/
Cc1ccc(NC(=O)CSc2nnc(-c3cc(-c4ccc(Cl)cc4)n[nH]3)n2N)cc1,/,/,99,/,/,.
O=C(c1ccccc1C(F)(F)F)N1CCN(c2ccc(-n3cccn3)nn2)CC1,.,/,/,/,/,/
Cc1c([N+](=O)[O-])cc(S(=O)(=O)NCCOc2ccc(F)cc2)cc1[N+](=O)[O-],.,/,/,/,/,/
Cc1ccc2c(c1)c1c(n2CC(O)CNC2CCCCC2)CCCC1 (centres undefined),.,.,64,.,/,.
O=c1oc2cc(O)c(Cl)cc2c2ccccc12,.,.,30,.,.,.
COC1=C(Nc2ccc(C)cc2)C(=O)c2ccccc2C1=O,90,.,55,.,.,.
